# Substitutions are numbered along the chain they refer to; changes in the protein carry UniProt numbers. In all, about 16,000 sequences were measured (“ka relative to ugcaugu”: median about 0.096, highest 2% from about 0.35 on). This excerpt belongs to a sample that is enriched for the highest values.
# T1: RBFOX1 RRM RbFoxmut (Fox-RRM*) (Homo sapiens, UniProt Q9NWB1 109-208, R118D;E147R;N151S;E152T)
# T1 sequence: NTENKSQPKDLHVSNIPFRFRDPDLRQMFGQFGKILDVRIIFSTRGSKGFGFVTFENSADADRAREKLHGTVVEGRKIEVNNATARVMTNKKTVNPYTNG
# B1: AGGUGCA (DNA:RNA)
# RNA: GGGAGACCGGAAUUCAGAUUGUCCAGGUGCAUUAAAUCCCGUCGUAGCCACCA
# DNA 1: CAATCTGAATTCCGGTCTCCC
# DNA 2: TGGTGGCTACGACGGGATT
# B2: GUAUUCU (DNA:RNA)
# RNA: B1 RNA with A25G, G26U, G27A, G29U, A31U
# DNA 1: CAATCTGAATTCCGGTCTCCC
# DNA 2: TGGTGGCTACGACGGGATT
# B3: UCCUAGU (DNA:RNA)
# RNA: B1 RNA with A25U, G26C, G27C, G29A, C30G, A31U
# DNA 1: CAATCTGAATTCCGGTCTCCC
# DNA 2: TGGTGGCTACGACGGGATT
# B4: UUCUCAG (DNA:RNA)
# RNA: B1 RNA with A25U, G26U, G27C, G29C, C30A, A31G
# DNA 1: CAATCTGAATTCCGGTCTCCC
# DNA 2: TGGTGGCTACGACGGGATT
# B5: CGGCGAA (DNA:RNA)
# RNA: B1 RNA with A25C, U28C, C30A
# DNA 1: CAATCTGAATTCCGGTCTCCC
# DNA 2: TGGTGGCTACGACGGGATT
# B6: GUUUAAG (DNA:RNA)
# RNA: B1 RNA with A25G, G26U, G27U, G29A, C30A, A31G
# DNA 1: CAATCTGAATTCCGGTCTCCC
# DNA 2: TGGTGGCTACGACGGGATT
# B7: UCCCAUG (DNA:RNA)
# RNA: GGGAGACCGGAAUUCAGAUUGUCCUCCCAUGUUAAAUCCCGUCGUAGCCACCA
# DNA 1: CAATCTGAATTCCGGTCTCCC
# DNA 2: TGGTGGCTACGACGGGATT
# B8: GUCGAUG (DNA:RNA)
# RNA: B7 RNA with U25G, C26U, C28G
# DNA 1: CAATCTGAATTCCGGTCTCCC
# DNA 2: TGGTGGCTACGACGGGATT
# B9: GGAAUCG (DNA:RNA)
# RNA: B1 RNA with A25G, G27A, U28A, G29U, A31G
# DNA 1: CAATCTGAATTCCGGTCTCCC
# DNA 2: TGGTGGCTACGACGGGATT
# B10: CGUCCCG (DNA:RNA)
# RNA: B1 RNA with A25C, G27U, U28C, G29C, A31G
# DNA 1: CAATCTGAATTCCGGTCTCCC
# DNA 2: TGGTGGCTACGACGGGATT
# B11: GAUGUCG (DNA:RNA)
# RNA: B1 RNA with A25G, G26A, G27U, U28G, G29U, A31G
# DNA 1: CAATCTGAATTCCGGTCTCCC
# DNA 2: TGGTGGCTACGACGGGATT
# B12: GGCGAUG (DNA:RNA)
# RNA: B7 RNA with U25G, C26G, C28G
# DNA 1: CAATCTGAATTCCGGTCTCCC
# DNA 2: TGGTGGCTACGACGGGATT
# B13: GUCGUCG (DNA:RNA)
# RNA: B7 RNA with U25G, C26U, C28G, A29U, U30C
# DNA 1: CAATCTGAATTCCGGTCTCCC
# DNA 2: TGGTGGCTACGACGGGATT
# B14: CGCGUAA (DNA:RNA)
# RNA: B1 RNA with A25C, G27C, U28G, G29U, C30A
# DNA 1: CAATCTGAATTCCGGTCTCCC
# DNA 2: TGGTGGCTACGACGGGATT
# B15: AACGAAC (DNA:RNA)
# RNA: B7 RNA with U25A, C26A, C28G, U30A, G31C
# DNA 1: CAATCTGAATTCCGGTCTCCC
# DNA 2: TGGTGGCTACGACGGGATT
# B16: UAAUUGU (DNA:RNA)
# RNA: B1 RNA with A25U, G26A, G27A, G29U, C30G, A31U
# DNA 1: CAATCTGAATTCCGGTCTCCC
# DNA 2: TGGTGGCTACGACGGGATT
# B17: GGCUGUC (DNA:RNA)
# RNA: B1 RNA with A25G, G27C, C30U, A31C
# DNA 1: CAATCTGAATTCCGGTCTCCC
# DNA 2: TGGTGGCTACGACGGGATT
# B18: AUUCUUA (DNA:RNA)
# RNA: B1 RNA with G26U, G27U, U28C, G29U, C30U
# DNA 1: CAATCTGAATTCCGGTCTCCC
# DNA 2: TGGTGGCTACGACGGGATT
# B19: UGCAUAU (DNA:RNA)
# RNA: B7 RNA with C26G, C28A, A29U, U30A, G31U
# DNA 1: CAATCTGAATTCCGGTCTCCC
# DNA 2: TGGTGGCTACGACGGGATT
# B20: UGCAUGU (DNA:RNA)
# RNA: B7 RNA with C26G, C28A, A29U, U30G, G31U
# DNA 1: CAATCTGAATTCCGGTCTCCC
# DNA 2: TGGTGGCTACGACGGGATT
# B21: UGCCAUA (DNA:RNA)
# RNA: B7 RNA with C26G, G31A
# DNA 1: CAATCTGAATTCCGGTCTCCC
# DNA 2: TGGTGGCTACGACGGGATT
# B22: CUGCAUA (DNA:RNA)
# RNA: B7 RNA with U25C, C26U, C27G, G31A
# DNA 1: CAATCTGAATTCCGGTCTCCC
# DNA 2: TGGTGGCTACGACGGGATT
# B23: UGCCAUC (DNA:RNA)
# RNA: B7 RNA with C26G, G31C
# DNA 1: CAATCTGAATTCCGGTCTCCC
# DNA 2: TGGTGGCTACGACGGGATT
# B24: CUGCAUG (DNA:RNA)
# RNA: B7 RNA with U25C, C26U, C27G
# DNA 1: CAATCTGAATTCCGGTCTCCC
# DNA 2: TGGTGGCTACGACGGGATT
# B25: CCCUGCA (DNA:RNA)
# RNA: B1 RNA with A25C, G26C, G27C
# DNA 1: CAATCTGAATTCCGGTCTCCC
# DNA 2: TGGTGGCTACGACGGGATT
# B26: UGCCAUG (DNA:RNA)
# RNA: B7 RNA with C26G
# DNA 1: CAATCTGAATTCCGGTCTCCC
# DNA 2: TGGTGGCTACGACGGGATT
# B27: UGCAUUU (DNA:RNA)
# RNA: B7 RNA with C26G, C28A, A29U, G31U
# DNA 1: CAATCTGAATTCCGGTCTCCC
# DNA 2: TGGTGGCTACGACGGGATT
# B28: CGCGCUA (DNA:RNA)
# RNA: B1 RNA with A25C, G27C, U28G, G29C, C30U
# DNA 1: CAATCTGAATTCCGGTCTCCC
# DNA 2: TGGTGGCTACGACGGGATT
# B29: AUACCAG (DNA:RNA)
# RNA: B7 RNA with U25A, C26U, C27A, A29C, U30A
# DNA 1: CAATCTGAATTCCGGTCTCCC
# DNA 2: TGGTGGCTACGACGGGATT
# B30: CCAGGGG (DNA:RNA)
# RNA: B7 RNA with U25C, C27A, C28G, A29G, U30G
# DNA 1: CAATCTGAATTCCGGTCTCCC
# DNA 2: TGGTGGCTACGACGGGATT
# B31: CUUGUUU (DNA:RNA)
# RNA: B7 RNA with U25C, C26U, C27U, C28G, A29U, G31U
# DNA 1: CAATCTGAATTCCGGTCTCCC
# DNA 2: TGGTGGCTACGACGGGATT
# Molecular target: T1, RBFOX1 RRM RbFoxmut (Fox-RRM*)
# Assay: EMSA; HiTS-Eq, 1 nM pool, 10 min; buffer printed only for the single-RNA assays: 10 mM Tris pH 7.5, 150 mM NaCl, 3.4 mM EDTA, 0.001% NP-40, 30 C
# Settings: tags: His6 N-terminal (pET28a); label: 5' 32P
# In short: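 Purified RbFox RRM (wild type or mutant) was equilibrated for 10 min in 50 µL with 1 nM of a 5′-radiolabelled pool of RNA with 7 randomized nucleotides, its flanks annealed to DNA oligonucleotides, across increasing protein concentrations. Free RNA was separated by 8% native PAGE, excised, reverse-transcribed, PCR-barcoded and sequenced on an Illumina HiSeq 2500. Relative association constants came from read-count changes of each variant against the control reaction, normalised to the cognate motif.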
row,Binder,binding signal
1,B1,0.21 KA relative to UGCAUGU
2,B2,0.0952 KA relative to UGCAUGU
3,B3,0.117 KA relative to UGCAUGU
4,B4,0.0887 KA relative to UGCAUGU
5,B5,0.0938 KA relative to UGCAUGU
6,B6,0.131 KA relative to UGCAUGU
7,B7,0.0994 KA relative to UGCAUGU
8,B8,0.141 KA relative to UGCAUGU
9,B9,0.387 KA relative to UGCAUGU
10,B10,0.0717 KA relative to UGCAUGU
11,B11,0.145 KA relative to UGCAUGU
12,B12,0.404 KA relative to UGCAUGU
13,B13,0.15 KA relative to UGCAUGU
14,B14,0.114 KA relative to UGCAUGU
15,B15,0.0568 KA relative to UGCAUGU
16,B16,0.0755 KA relative to UGCAUGU

row,Binder,binding signal
1,B17,0.211 KA relative to UGCAUGU
2,B18,0.13 KA relative to UGCAUGU
3,B19,0.178 KA relative to UGCAUGU
4,B20,1 KA relative to UGCAUGU
5,B21,0.122 KA relative to UGCAUGU
6,B22,0.144 KA relative to UGCAUGU
7,B23,0.208 KA relative to UGCAUGU
8,B24,1.34 KA relative to UGCAUGU
9,B25,0.186 KA relative to UGCAUGU
10,B26,0.509 KA relative to UGCAUGU
11,B27,0.137 KA relative to UGCAUGU
12,B28,0.103 KA relative to UGCAUGU
13,B29,0.122 KA relative to UGCAUGU
14,B30,0.0555 KA relative to UGCAUGU
15,B31,0.0932 KA relative to UGCAUGU

# Reference: article PMC9911399, “Two distinct binding modes provide the RNA-binding protein RbFox with extraordinary sequence specificity”
